Laboratory results: PubChem BioAssay
Calls of active or inactive are those of the source.

biological target: Homeobox protein Hox-A13 (Mus musculus) (UniProt Q62424); experiment: inhibitors of HoxA13-DNA binding, primary screen, biochemical, fluorescence polarization, labeled oligonucleotide (AID 1185); settings: 15 min, higher = more signal, called active from +8 up or from −8 down
Sequence (Q62424 whole entry, looked up): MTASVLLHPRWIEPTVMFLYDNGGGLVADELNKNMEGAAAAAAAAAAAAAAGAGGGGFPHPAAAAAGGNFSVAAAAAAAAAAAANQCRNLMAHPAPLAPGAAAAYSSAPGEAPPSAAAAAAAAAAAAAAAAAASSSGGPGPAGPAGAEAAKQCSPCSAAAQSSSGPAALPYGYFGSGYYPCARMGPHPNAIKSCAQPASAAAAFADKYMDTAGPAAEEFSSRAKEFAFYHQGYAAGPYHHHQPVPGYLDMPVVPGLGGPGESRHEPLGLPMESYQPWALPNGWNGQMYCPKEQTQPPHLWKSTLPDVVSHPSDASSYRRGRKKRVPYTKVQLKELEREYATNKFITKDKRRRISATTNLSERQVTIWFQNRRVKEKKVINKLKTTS

z-score, inactive:
COC(=O)CC=C[C@@H](C)[C@@H](C=NO[C@@H](C)c1cc(-c2c(C)cc(C)cc2C)no1)NS(=O)(=O)c1ccc(C)cc1 -2.92
CON=CC[C@@H]1C=C[C@H](OC(C)=O)[C@@H](COC(C)=O)O1 0.463
COC(=O)CC=C[C@@H](C)[C@@H](C=NO[C@@H]1O[C@H](COC(C)=O)[C@@H](OC(C)=O)[C@H](OC(C)=O)[C@H]1OC(C)=O)NS(=O)(=O)c1ccc(C)cc1 -5.17
CCOC(=O)[C@H](CC(C)C)NC(=O)CCC1CC(OC(=O)NCc2ccc3c(c2)OCO3)CC2(CCCC(COC(=O)NCC(c3ccccc3)c3ccccc3)O2)O1 (stereo partly specified) -6.66
Cc1ccc(S(=O)(=O)N[C@@H]2COC(=O)[C@@H](C)COC(=O)CC=C[C@H]2C)cc1 -0.0483
CC(C)(C)N1C(=O)[C@H]2[C@H]3[C@H](O)[C@H](O)CC(=NO[C@@H]4O[C@H](CO)[C@@H](O)[C@H](O)[C@H]4O)[C@H]3CC[C@H]2C1=O -4.08
O=C1C[C@@H](O)[C@@H](O)[C@@H]2[C@@H]3C(=O)N(Cc4ccccc4)C(=O)[C@@H]3CC[C@@H]12 -0.967
CC(C)=CCCC(C)=CCON=C1C[C@@H](O)[C@@H](O)[C@@H]2[C@@H]3C(=O)N(c4cccc(Oc5ccccc5)c4)C(=O)[C@@H]3CC[C@@H]12 -3.76
CO[C@H]1COC(=O)[C@@H](C)COC(=O)[C@H](COCc2ccccc2)NC(=O)CC=C[C@H]1C -1.96
C[n+]1ccc(-c2ccc(CO)cc2)cc1 -2.76
CCCNC(=O)OC[C@H]1O[C@H](CCON=C(C)CCC(=O)OC[C@H]2O[C@H](c3ccccc3)C=C[C@@H]2Oc2ccc(OC)cc2)C=C[C@@H]1Oc1ccc(OC)cc1 -2.1
COC(=O)[C@H](C)NC(=O)CCC1CC(OC(=O)NCc2ccc3c(c2)OCO3)CC2(CCCC(COC(=O)NCC(c3ccccc3)c3ccccc3)O2)O1 (stereo partly specified) -6.84
COC(=O)[C@H](C)NC(=O)CCC1CC(OC(=O)NCc2cccc3ccccc23)CC2(CCCC(COC(=O)NCC(c3ccccc3)c3ccccc3)O2)O1 (stereo partly specified) -4.01
O=C1OCCC=C1C(O)CCc1ccccc1 (stereo unspecified) -0.295
COC(=O)[C@H](C)NC(=O)CCC1CC(OC(=O)NCc2ccc3c(c2)OCO3)CC2(CCCC(COC(=O)NCc3cccc(C(F)(F)F)c3)O2)O1 (stereo partly specified) -5.57
CO[C@H]1COC(=O)[C@H](C)NC(=O)CC=C[C@@H](C)[C@H](OC)COC(=O)[C@@H](OCc2ccccc2)C=C[C@@H]1C -0.22
C#CCCCON=C1C[C@@H](O)[C@@H](O)[C@@H]2[C@@H]3C(=O)N(c4ccc(F)cc4F)C(=O)[C@@H]3CC[C@H]12 -0.42
CCC=CCCC(OC(=O)c1ccc(Br)cc1)C1=CCCCC1=O (stereo unspecified) -3.22
C[C@@H](c1ccccc1)N1C(=O)[C@H]2[C@H]3[C@H](O)[C@H](O)CC(=O)[C@H]3CC[C@H]2C1=O 0.0632
CCOC(=O)[C@H](CC(C)C)NC(=O)CCC1CC(OC(=O)NCc2cccc3ccccc23)CC2(CCCC(COC(=O)NCCc3ccc(Cl)cc3)O2)O1 (stereo partly specified) -4.02
C#CCCCON=C1C[C@@H](O)[C@@H](O)[C@@H]2[C@@H]3C(=O)N(C(C)(C)C)C(=O)[C@@H]3CC[C@@H]12 -3.44
CC(C)CON=C1C[C@@H](O)[C@@H](O)[C@@H]2[C@@H]3C(=O)N(Cc4ccc5c(c4)OCO5)C(=O)[C@@H]3CC[C@H]12 -3.41
Cc1ccc(S(=O)(=O)N[C@H]2COC(=O)CC=C[C@@H](C)COC(=O)CC=C[C@@H]2C)cc1 -1.06
Cc1cc2c(nc1C)CCCCN2CC(C)ON=C[C@@H](C)[C@H](OCc1ccccc1)C(C)C (stereo partly specified) -3.66
C[C@@H]1CC[C@H]2C(=O)O[C@@H](COc3ccc(C(C)(C)C)cc3)CN2[C@@H]1c1ccc(Br)cc1 0.347
CCOC(=O)[C@H](CC(C)C)NC(=O)CCC1CC(OC(=O)NCc2cccc3ccccc23)CC2(CCCC(COC(=O)NCc3ccncc3)O2)O1 (stereo partly specified) -6.29
C#CCCCON=C1C[C@@H](O)[C@@H](O)[C@@H]2[C@@H]3C(=O)N(Cc4ccccc4)C(=O)[C@@H]3CC[C@@H]12 -0.417
COC(=O)NCC=Cc1nc(CCCO)co1 -2.8
CC(C)=NOC[C@@H](C)[C@H](OCc1ccccc1)C(C)C 1.47
CO[C@H]1COC(=O)CC=C[C@@H](C)[C@H](NS(=O)(=O)c2ccc(C)cc2)COC(=O)CCC[C@@H]1C -0.499
COc1ccc(O[C@H]2C=C[C@@H](c3ccccc3)O[C@@H]2COC(=O)CCC(C)=NO[C@@H]2O[C@H](COC(C)=O)[C@@H](OC(C)=O)[C@H](OC(C)=O)[C@H]2OC(C)=O)cc1 -4.34
CCOC(=O)CCN1C(=O)[C@H]2[C@H]3[C@H](O)[C@H](O)CC(=NOCc4ccccc4)[C@H]3CC[C@H]2C1=O 0.313
COCOc1ccc(Br)cc1C(=O)[C@@H]1O[C@H]1c1cccc(OC)c1 -1.99
CC(C)CON=C1C[C@@H](O)[C@@H](O)[C@@H]2[C@@H]3C(=O)N(C4CCCCC4)C(=O)[C@@H]3CC[C@@H]12 -4.41
CO[C@H]1COC(=O)CC=C[C@@H](C)[C@H](OC)COC(=O)[C@@H]2CCCN2C(=O)CC=C[C@@H]1C -0.438
CCOC(=O)[C@H](Cc1ccccc1)NC(=O)CCC1CC(OC(=O)NCc2ccc3c(c2)OCO3)CC2(CCCC(COC(=O)NCCc3ccccc3OC)O2)O1 (stereo partly specified) -4
